# Screening results (PubChem BioAssay)
# A selection: hits, their analogues and other compounds. The true share with any hit is near 14%.
# Pf growth 96h = P. falciparum growth inhibition at 96 hour, primary screen for plastid delayed-death inhibitors; P. falciparum luciferase reporter growth, 96 h; Potency, µM (series often up to 28.7 µM), for inactives: top-dose activity change, negative = inhibition, actives largely listed as inhibitors; 6.9% of 320,000 active; AID 504834; also: potency is read from the fitted curve at half-maximal effect
#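 96 h incubation, 37 C, 5% CO2, of luciferase-reporter P. falciparum-infected RBCs (2% hematocrit, 0.05% parasitemia final) with test compounds; endpoint luminescence.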
# Pf growth 48h = P. falciparum growth inhibition at 48 hours (one generation). P. falciparum luciferase growth in erythrocytes, 48 h. AID 504832. 5.9% of 310,000 active. Potency, µM (series often up to 28.7 µM), without a hit: at the top dose activity change, negative = inhibition, most hits filed as inhibitors; also: potency is read from the fitted curve at half-maximal effect
#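 Luciferase-expressing P. falciparum in infected erythrocytes (2% hematocrit, 0.1% parasitemia final) in RPMI 1640/0.5% Albumax were exposed to compound for 48 hours at 37 C, 5% CO2; growth read as luminescence.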
# FBPA Giardia inh = blocks Giardia fructose-bisphosphate aldolase activity. A8B2U2. purified Giardia FBPA. Potency, µM (series often up to 59.6 µM), for inactives: top-dose activity, negative = inhibition, actives largely listed as inhibitors. 0.71% of 290,000 active. AID 2451; also: potency is read from the fitted curve at half-maximal effect; nearly all actives have a fitted effect of over 55% in size
# Target sequence (A8B2U2 whole entry, looked up): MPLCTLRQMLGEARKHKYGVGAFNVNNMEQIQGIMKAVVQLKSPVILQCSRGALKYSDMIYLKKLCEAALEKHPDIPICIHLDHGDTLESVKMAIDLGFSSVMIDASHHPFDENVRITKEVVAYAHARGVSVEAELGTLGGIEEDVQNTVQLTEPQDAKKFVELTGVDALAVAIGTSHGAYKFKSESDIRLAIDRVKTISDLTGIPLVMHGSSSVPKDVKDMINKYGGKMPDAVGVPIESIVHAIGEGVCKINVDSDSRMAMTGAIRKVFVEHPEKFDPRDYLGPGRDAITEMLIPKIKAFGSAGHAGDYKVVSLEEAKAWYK
#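 Giardia FBPA (40 nM reagent) was preincubated 10 min at RT with compound (up to 57.5 uM final), then substrate plus GAPDH/TPI/NAD/arsenate coupling system with diaphorase/resazurin was added; resorufin fluorescence (525/598 nm) was read after 20 min.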
# HCMV inh = human cytomegalovirus inhibition | HFF cells, HCMV-luciferase reporter, 72 h; hits give low values | activity change, negative = inhibition, % at 57.5 µM | 4.5% of 410,000 active | AID 1259415; in the data active = activity change below about -60%; inconclusive = no clear call, values can overlap the other calls; inactive = above about -39%
#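 After 16 h attachment at 37C, HFF cells received test compound and HCMV-luciferase (1 PFU/cell); reporter luminescence read 72 h later, data normalized against buffer-only and known inhibitor Salinomycin.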
# Sm TGR inh = inhibitors of Schistosoma mansoni thioredoxin glutathione reductase. 3% of 360,000 active. purified TGR, DTNB reduction, TNB absorbance 405 nm. Q962Y6. Potency, µM (top dose mostly 114 µM), for inactives: at the top dose activity change, negative = inhibition, actives largely listed as inhibitors. AID 485364; also: potency is read from the fitted curve at half-maximal effect; nearly all actives have a fitted effect of over 60% in size
#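 TGR 20 nM + NADPH 100 uM (dispensed conc.), cpd preinc 15 min RT; start with NADPH (500 uM addition) then DTNB (15 mM addition). Kinetic TNB absorbance, 405 nm filter. Four-parameter Hill fit across titration.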
# * hit, by the source's call; ? = inconclusive; / = no result given; [ ] = remark or other dose. Unless noted, calls follow the shape of the dose curve; as a rule, active = well fitted curve in the direction sought with a large enough effect; inconclusive = small, poorly fitted or top-dose-only effect, or another doubt; inactive = no such curve, though single readings can be large; an effect the other way counts as inactive or inconclusive. % is scaled to controls: 0 for no effect and ±100 for the full control effect.
SMILES,Pf growth 96h,Pf growth 48h,FBPA Giardia inh,HCMV inh,Sm TGR inh
O=C(COC(=O)c1c(F)cccc1F)Nc1cccc(S(=O)(=O)N2CCCCC2)c1,/,/,/,16.7,/
O=S(=O)(NCC(c1ccco1)N1CCCCC1)c1cccc(C(F)(F)F)c1 (centres undefined),7.38µM*,?,/,-11.3,-13.3%
O=C(NCCc1cccs1)Nc1nnc([C@H]2C[C@H](O)[C@@H](CO)O2)s1,/,/,/,-3.4,/
COc1ccc(NC(=O)/C=C/c2c(Cl)nc3ccccn23)cc1,-18.6%,0.8%,-8.1%,-61.8*,0.4%
N#C/C=C/C(=C\Nc1ccc(Cl)cc1)S(=O)(=O)c1ccccc1,-19.6%,-20.5%[0.00184 µM],6.9%,?,?
COc1ccc([C@H]2CC(=O)C=C(c3cccc(C(F)(F)F)c3)C2)cc1,?,25.1%,/,-2.6,-1.0%
COc1ccc2c(Sc3ccc(Cl)cc3)c(C(=O)N3CCCCC3)[nH]c2c1,/,/,/,-100.7*,-11.4%
COC(=O)CC1C(=O)NCCN1C(=O)CSc1nnc(Nc2ccc(C)cc2)s1 (centres undefined),7.38µM*,/,-15.4%,40.9,2.9%
c1ccc2c(c1)CCN(c1nc3ccccc3n3cnnc13)C2,?,/,?,64.7,-21.5%
Cc1ccc(-n2c(C)cc(/C=N/NC(=O)CC3(C)OCCO3)c2C)c(C)c1,-22.8%,9.28µM*,-14.9%,-23.8,4.2%
CCc1cccc(C)c1NC(=O)CN1CCN(S(=O)(=O)c2ccc(C(C)(C)C)cc2)CC1,0.928µM*,1.65µM*,/,-19.7,-13.2%
CCS(=O)(=O)CCSc1nc2ccccc2s1,/,26.6%,5.9%,-11.7,0.0%
CCOc1ccc(OCCSc2nnnn2C2CCCCC2)cc1,10.4µM*,11.1%,1.2%,-11.2,-4.1%
CCN1C(=O)[C@H]2[C@@H](c3ccc(-c4ccc(Cl)c(Cl)c4)cc3)N[C@@](C)(C(=O)OC)[C@H]2C1=O,?,?,/,-7.8,?
N#C/C(=C(/O)C(Cl)(Cl)Cl)c1nc2ccccc2[nH]1,35.0%,12.9%,-4.5%,27.8,3.98µM*
O=C(c1ccco1)N1CCN(C(c2cccs2)c2nnnn2C2CCCC2)CC1 (centres undefined),?,-16.4%,0.1%,-100.7*,-34.6%
Cc1ccc(-n2c(SCC(=O)Nc3cccc(S(=O)(=O)NC4=NCCCCC4)c3)nc3ccccc3c2=O)cc1C,?,?,4.5%,-30.8,-1.5%
Cc1ccc(N2CC(C(=O)Nc3nccs3)CC2=O)cc1Cl (centres undefined),-17.6%,/,5.9%,-91.2*,2.4%
CCN(CC)S(=O)(=O)c1ccc(N2CCOCC2)c(NC(=O)c2ccccc2)c1,?,?,2.1%,11.7,-9.0%
CC(C)n1c(CN(C)Cc2ccccc2)nc2c1c(=O)n(C)c(=O)n2C,?,2.1%,6.6%,-88.9*,-26.4%
COc1ccccc1OCc1nc(C#N)c(NCc2ccc(C)cc2)o1,/,/,/,2.0,-9.4%
COc1cccc(N2CC(C(=O)Nc3nnc(SCC(=O)NCc4ccco4)s3)CC2=O)c1 (centres undefined),?,0.3%,-23.7%,25.7,50.1µM*
COc1ccc(-n2ccn(CC(=O)Nc3ccc(C)cc3C)c(=O)c2=O)cc1,/,/,/,-24.3,-2.9%
CC(Oc1cccc(Cl)c1)C(=O)Nc1ccncc1 (centres undefined),5.3%,?,-2.6%,-24.4,19.6%
COc1cc(N=Nc2ccc(C)cc2S(N)(=O)=O)c(C)cc1N,/,/,/,179.0,/
SMILES,Pf growth 96h,Pf growth 48h,FBPA Giardia inh,HCMV inh,Sm TGR inh
COc1ccccc1N(CC(=O)Nc1c(C)cccc1C)S(C)(=O)=O,?,/,1.3%,-8.2,-2.7%
O=C(Cn1c(C(=O)N2CCc3ccccc3C2)cc2sccc21)c1ccccc1,-4.7%,14.7µM*,-0.9%,-11.6,0.5%
Cc1ccc2oc3c(c(=O)c2c1)C(c1cccc(O)c1)N(Cc1ccccc1Cl)C3=O (centres undefined),/,/,/,-74.0*,-4.9%
N#Cc1ccc(N[C@@H]2CCN3C(=O)c4ccccc4[C@@H]3C[C@H]2O)cc1,/,/,/,-12.0,/
CCOC(=O)[C@@]12C[C@@H]1/C(=N/O)c1ccccc1O2,/,/,3.7%,/,/
COc1ncc(-c2ccc(N3C(c4ccsc4)=Cc4ccccc4C3CC(C)=O)cc2)cn1 (centres undefined),/,/,/,-4.3,/
CCOC(=O)N1CCC(N2Cc3cccc(C(=O)NCc4ccccc4OC)c3C2=O)CC1,0.9%,13.1µM*,-7.4%,38.1,-8.1%
CC(=O)Nc1cccc(-c2ccnc3c2CC(C)(C(=O)Nc2cccc(OC(F)(F)F)c2)O3)c1 (centres undefined),/,/,/,-12.9,/
COc1cccc(CNC(=O)CCC2CCCN(C3CCOCC3)C2)c1 (centres undefined),?,95.6%,-0.3%,/,4.47µM*
CCCCc1cc2c(cn1)=C(OC(=O)c1ccco1)C(C)(OC(=O)CC)C(=O)C=2 (centres undefined),/,/,-10.4%[12.9 µM],/,/
O=C(NCc1ccccn1)Nc1cc(Cl)ccc1Cl,?,7.7%,/,-67.0*,-8.3%
Cc1ccc2oc3c(c(=O)c2c1)C(c1cccc(Br)c1)N(Cc1ccco1)C3=O (centres undefined),13.1µM*,-24.8%,-2.6%,-18.4,-1.4%
CCOC(=O)c1n[nH]n(-c2cc(Cl)cc(Cl)c2)c1=O,5.9%,?,22.5%,3.8,0.5%
Cn1nnnc1Sc1ncnc2scc(-c3cccc(Br)c3)c12,/,/,/,-17.6,/
CC1(C)Cc2c(ccc3ccccc23)C(c2cc3ccccc3oc2=O)=N1,10.4µM*,?,2.8%,-25.1,10.9%
O=C(NC(C(=O)N/N=C/c1cc([N+](=O)[O-])ccc1O)c1n[nH]c(=O)c2ccccc12)c1ccccc1 (centres undefined),?,?,-9.5%,-89.1*,-9.1%
Cc1cccc(C(=O)NC2CCN(S(=O)(=O)c3ccccc3)CC2)c1,-1.1%,-1.5%,0.9%,?,-4.1%[57.1 µM]
O=C(COc1cccc(Cl)c1)Nc1nc(-c2ccc(S(=O)(=O)N3CCOCC3)cc2)cs1,9.28µM*,8.28µM*,-0.6%,?,0.4%
O=C(Cn1cnc2c(oc3ccccc32)c1=O)Nc1ccc(F)cc1F,/,/,/,12.9,-15.2%
COc1ccc(OCC(=O)Nc2cccc3ncccc23)cc1,179.9%,-11.4%,-18.0%,-26.0,0.9%
CC1CCN(c2oc(Cc3cccc4ccccc34)nc2C#N)CC1,?,/,5.5%,-16.8,2.1%
O=C(/C=C/Sc1ccccc1)c1ccccc1,?,/,-2.5%,-83.3*,10µM*
